From the supplement of paper PMC6555819

Legend:
Assay in all cases: PBM binding z-score (relative to random genomic background probes); higher = stronger binding; sequences stand for … in GC…GCGATTGACAGCGTAGAATGAAGG
[1] = tested on: RARb homodimer (NR concentration 270 nM)
How it was run: (§1)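 On custom Agilent 4×180K arrays, double-stranded probes with 34-nt variable regions carried direct-repeat seeds, single-nucleotide variants, half-site ablations or random human genomic background. Ligand-free nuclear receptor dimers were applied for 1 h, and binding was read with antibodies against each partner (one per run). Binding z-scores come from regression-normalized fluorescence, with the random background probes as reference.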

[2] = tested on: RARg:RXRa (NR concentration 270 nM, RXRa partner concentration 90 nM)
How it was run: as §1

[3] = tested on: RARg homodimer (NR concentration 270 nM)
How it was run: as §1

[4] = tested on: RXRa DBDmut IVT, anti-RXR (DBD mutation: RXRa K156A/R161A, NR concentration 90 nM)
How it was run: as §1

[5] = tested on: RXRa homodimer (NR concentration 180 nM)
How it was run: as §1

[6] = tested on: THRa:RXRa (NR concentration 90 nM, RXRa partner concentration 90 nM)
How it was run: as §1

[7] = tested on: THRa homodimer (NR concentration 90 nM)
How it was run: as §1

[8] = tested on: VDR homodimer (NR concentration 270 nM)
How it was run: as §1

Sequence | PBM binding z-score [1] | PBM binding z-score [2] | PBM binding z-score [3] | PBM binding z-score [4] | PBM binding z-score [5] | PBM binding z-score [6] | PBM binding z-score [7] | PBM binding z-score [8]
TCTAGTTGGTCAAAGATCACACACTCGAAATGCG | 0.919 | 1.57 | 0.992 | 1.48 | 1.61 | 0.536 | 0.263 | 0.452
TCATATAGGTAAAAGGTGAAACTCGGTGTGGTAA | 2.15 | 2.48 | 1.17 | 1.9 | 3.81 | 2.16 | 0.677 | 0.686
CCAGACAGGTGAGAAGGAAACTCAGCCTCGATTA | -0.0325 | 0.209 | 0.469 | -0.203 | 0.154 | -0.307 | 0.13 | -0.0277
TCTCGGAGGACAAGAAGGTCAGAGCTTTCCAGAG | 3.34 | 2.76 | 3.26 | 0.905 | 1.69 | 2.09 | 0.236 | 0.789
GAAACAGGGTCAAGGCCAGAGTACGCGTATTGAT | 4.02 | 5.52 | 5.06 | 2.9 | 6.17 | 3.85 | 1.44 | 2.56
CCTAGCAGGCCAGGGCCACTCAAGCATTTCGCTT | -0.124 | -0.441 | -0.124 | -0.762 | -0.718 | -0.482 | -0.794 | -0.946
CGAACTAGGTCATTGACCGGACAGTGAATAGTAA | 2.74 | 4.42 | 4.59 | 2.25 | 2.82 | 2.57 | 0.878 | 1.18
